Most compounds without a hit are left out; they make up all but 2.4% or so of the library.
POLH inh = blocks human DNA polymerase eta activity; Q9Y253; recombinant Pol eta, fluorescent DNA replication assay; Potency, µM (highest dose often 114 µM), hits mostly inhibitors; actives 1.2% (n = 390,000); AID 588591
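Pol eta (10 nM) was preincubated with compounds for 15 min at room temperature, after which fluorescent replication substrate (50 nM final) was added to start the reaction. Fluorescence was read kinetically at 0 and 10 min.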
Pol kappa inh = DNA polymerase kappa (human) inhibition | Potency, µM (top dose mostly 107 µM), most hits filed as inhibitors | purified Pol kappa, fluorescent DNA synthesis assay, 10 min | actives 0.53% (n = 400,000) | AID 588579
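First, compounds were pin-transferred onto 10 nM Pol kappa. After 15 min at room temperature, substrate was added to 50 nM final. Fluorescence was then measured kinetically at 0 and 10 min.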
Pol beta inh = inhibitors of human DNA polymerase beta; P06746; Pol beta primer extension/strand displacement, fluorescence kinetic; Potency, µM (highest dose often 114 µM), most hits filed as inhibitors; actives 1.3% (n = 340,000); AID 485314
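Enzyme-only controls used 10 nM Pol beta; buffer lacking enzyme served as negative control. Compound preincubated 15 min, then 50 nM substrate added; 0 and 10 min reads at room temperature.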
Tb PGK inh = T. brucei PGK inhibition; P07378; PGK/GAPDH coupled, Kinase-Glo luminescence, 60 min; Potency, µM (doses to about 57.5 µM), actives largely listed as inhibitors; actives 0.043% (n = 380,000); AID 602233; note: nearly all actives have a fitted effect of over 60% in size
Target sequence (P07378 whole entry, looked up): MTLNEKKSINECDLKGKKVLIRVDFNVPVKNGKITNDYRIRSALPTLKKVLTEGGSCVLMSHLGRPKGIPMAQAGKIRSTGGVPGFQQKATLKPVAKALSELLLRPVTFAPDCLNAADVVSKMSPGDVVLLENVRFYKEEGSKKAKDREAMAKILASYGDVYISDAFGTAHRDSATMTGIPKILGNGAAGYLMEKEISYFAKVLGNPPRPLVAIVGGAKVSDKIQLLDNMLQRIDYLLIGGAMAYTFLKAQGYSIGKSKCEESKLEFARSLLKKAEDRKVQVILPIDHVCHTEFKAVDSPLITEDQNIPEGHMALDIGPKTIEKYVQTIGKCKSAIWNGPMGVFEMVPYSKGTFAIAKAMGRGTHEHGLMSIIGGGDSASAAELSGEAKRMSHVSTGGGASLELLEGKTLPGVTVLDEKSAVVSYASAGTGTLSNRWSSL
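Recombinant glycosomal PGK reaction used 1,3-bisphosphoglycerate generated in-well by GAPDH (100nM final) in 100mM TEA pH 7.6, 5mM MgCl2, 0.01% Tween-20. After 60 minutes at room temperature, ATP was read by Kinase-Glo Plus luminescence end-point.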
POLI inh = blocks human DNA polymerase iota activity. Q9UNA4. Pol iota fluorescent replication assay, 10 min. Potency, µM (series often up to 115 µM), actives largely listed as inhibitors. actives 1% (n = 390,000)
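Fluorescent replication assay read twice, at 0 min and 10 min after adding 50 nM (final) substrate. Enzyme (10 nM) and compounds were first incubated 15 min at room temperature; enzyme-free buffer wells were negative controls.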
FEN1 inhibitor = inhibitors of human flap endonuclease 1; P39748; Recombinant FEN1 flap cleavage, fluorescence, 15 min; Potency, µM (series often up to 114 µM), most hits filed as inhibitors; actives 0.35% (n = 390,000); AID 588795; note: nearly all actives have a fitted effect of over 65% in size
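With each library titrated from low to high concentration, compounds met 10 nM FEN1 for 15 min at room temperature before 50 nM substrate was added; readings at 0 and 15 min fed four-parameter Hill curve fits.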
Each line names hits and unclear results; the compound was inactive in the other large screens; ! = not active in a repeat. Calls come from the whole dose curve; as a rule, active = well fitted curve in the direction sought with a large enough effect; inconclusive = small, poorly fitted or top-dose-only effect, or another doubt; inactive = no such curve, though single readings can be large; an effect the other way counts as inactive or inconclusive.

CN(C)CCNC(=O)C(=O)Nc1cc2c3c(c1)CCC(=O)N3CCC2	none
COc1cccc2cc(C(=O)C3=C(O)C(=O)N(Cc4ccco4)C3c3cccnc3)oc12 (configuration not stated)	POLH inh 3.5µM
Oc1ccc(N=Cc2ccc(-c3cccs3)s2)cc1	POLH inh 32µM, Pol beta inh inconclusive, POLI inh inconclusive, FEN1 inhibitor inconclusive
Cc1c(Br)ccc(NC(=O)Cn2nc(-c3cccs3)ccc2=O)c1C	Pol beta inh 18µM, POLI inh 50µM
CCOc1ccc(C(=O)Nc2ccc3c(c2)C(=O)NC3=O)cc1	none
COC(=O)c1ccccc1NC(=O)c1ccc2c(c1)C(=O)N(Cc1ccco1)C2=O	none (no result: Pol beta inh)
CCCCCCCCCCC[N+](C)(C)CC/C=C1/c2ccccc2Sc2ccc(Cl)cc21	Pol beta inh inconclusive
COc1ccccc1S(=O)(=O)Cc1ccc(C(=O)NCc2ccc(Cl)cc2)o1	none
COc1ccc(Cn2cc3c(-c4ccc(F)cc4)nnc-3c3cc(OC)c(OC)cc32)cc1	Pol beta inh 79µM, FEN1 inhibitor inconclusive
Cc1cccc(NC(=O)CSc2nccn2Cc2ccc(F)cc2)c1C	none
CCCN1C(=O)/C(=C/c2c(N3CCNC(=O)C3CC(=O)OC)nc3c(C)cccn3c2=O)SC1=S (configuration not stated)	Pol beta inh 89µM (no result: POLH inh, Pol kappa inh, Tb PGK inh, POLI inh, FEN1 inhibitor)
CCOc1ccc(N2CC(c3nc4ccccc4n3CCCOc3ccccc3OC)CC2=O)cc1 (configuration not stated)	none
CCc1nn(CC(=O)NCc2ccc(OC)cc2OC)c(=O)c2cc3c(OC)cccc3n12	none
Nc1ccc(/C=C/c2cccc3cccnc23)cc1	none (no result: POLH inh, Pol beta inh, Tb PGK inh)
O=c1cc(-c2ccc(O)cc2)oc2cc(O[C@@H]3O[C@H](CO)[C@H](O)[C@H](O)[C@H]3O)cc(O)c12	none (no result: POLH inh, Pol beta inh, Tb PGK inh)
CC1=C(c2ccc(NN=C(C#N)C#N)cc2)NNC(=O)C1	none (no result: POLH inh, Pol beta inh, Tb PGK inh, POLI inh, FEN1 inhibitor)
CCc1cccc(C)c1NC(=O)CN(C)S(=O)(=O)c1ccc(-c2ccc(=O)[nH]n2)s1	none
NC(=S)n1[nH]c(-c2ccc([N+](=O)[O-])cc2)c(N=Nc2ccc(Cl)cc2)c1=O	POLH inh inconclusive, Pol kappa inh inconclusive, Pol beta inh inconclusive, POLI inh 20µM, FEN1 inhibitor inconclusive
COc1cccc(-c2cc(=O)c3ccc(OC)cc3o2)c1	none (no result: POLH inh, Pol beta inh, Tb PGK inh, POLI inh, FEN1 inhibitor)
COCCOC(=O)C1=C(C)NC(=O)NC1c1ccco1 (configuration not stated)	POLH inh 79µM, Pol beta inh inconclusive, POLI inh 40µM
C#CCOCCOCCOCCNc1nc(N2CCN(C(=O)[C@H](Cc3ccc(O)cc3)n3cc([C@@H](N)C(C)CC)nn3)CC2)nc(N2CCN(C(=O)[C@H](Cc3cc4ccccc4[nH]3)n3cc([C@@H](N)C(C)CC)nn3)CC2)n1 (some centres not stated)	Pol beta inh 25.1µM, POLI inh 28.2µM
Cc1ccc(Nc2c(-c3ccc(C)s3)nc3cccc(C)n23)cc1	none (no result: POLH inh, Pol beta inh, Tb PGK inh)
Cc1c(OCC(=O)NC(Cc2ccc(Cl)cc2)C(=O)O)ccc2c1oc(=O)c1ccccc12 (configuration not stated)	POLH inh 50µM, FEN1 inhibitor inconclusive
O=C(C[n+]1ccccc1Cl)c1ccc2c(c1)CCCC2	Pol kappa inh inconclusive, POLI inh inconclusive (no result: POLH inh, Pol beta inh, Tb PGK inh)
Cc1cccc(N(C)S(=O)(=O)c2ccc3c(c2)C(C)(C)C(=O)N3C)c1	POLH inh inconclusive, Pol kappa inh inconclusive, Pol beta inh 22µM, POLI inh inconclusive
CCCC[C@@H]1CCCO[C@@](C(=O)NCc2cc(C)n(C)n2)(C(F)(F)F)C1	none (no result: Pol beta inh)
Cc1ccc2nc(Cl)c3cc(C(=O)NCCCN4CCC(C)CC4)sc3c2c1	none
O=C(c1ccccc1)C(c1ccccc1)[n+]1csc2ccccc21 (configuration not stated)	none (no result: POLH inh, Pol beta inh, Tb PGK inh)
CCCn1c(N)c(N(CCOC)C(=O)c2cc(Cl)nc3ccccc23)c(=O)[nH]c1=O	none (no result: Pol beta inh)
COc1cc(OC)c2c(c1)C(=O)OC2c1cc(OC)c(OC)cc1C (configuration not stated)	none (no result: POLH inh, Pol beta inh, Tb PGK inh)
CCCC[C@]12Cc3ccccc3C(O1)c1c(cc(-c3ccccc3)oc1=O)O2	Pol beta inh 3.5µM (no result: POLH inh, Pol kappa inh, Tb PGK inh, POLI inh, FEN1 inhibitor)
COc1ccc(C(=O)Nc2nnc(SCc3cc(=O)n4cc(Cl)ccc4n3)s2)cc1	none
CCOC(=O)NC1(NC(C)C)Oc2ccccc2O1	POLI inh inconclusive
O=C(O)c1ccccc1-c1c2ccc(=O)cc-2oc2cc(O)ccc12	Pol kappa inh 27µM (no result: POLH inh, Pol beta inh, Tb PGK inh, POLI inh, FEN1 inhibitor)
COc1cc(C(CCN2CCCC2)c2c(OC)cc(OC)c3c2OC(=O)CC3c2ccc(N(C)C)cc2)cc(OC)c1OC (configuration not stated)	none (no result: POLH inh, Pol beta inh, Tb PGK inh)
O=C(NCC(=O)N1CCN(c2ccccc2O)CC1)c1ccco1	POLI inh 79µM
N#Cc1ccc(-c2cccnc2)nc1SCC(=O)Nc1sc2c(c1C#N)CCC2	POLH inh 79.4µM, Pol kappa inh 79.4µM, Pol beta inh inconclusive, POLI inh 14.1µM
O=C(Nc1cc(-c2ccccc2)sc1C(=O)O)c1cccc(F)c1	POLH inh inconclusive, Pol beta inh 71µM, Tb PGK inh inconclusive, POLI inh inconclusive, FEN1 inhibitor inconclusive
COc1cc(NC(=O)c2ccco2)c(OC)cc1NC(=O)c1cc(OC)c(OC)c(OC)c1	Pol beta inh 39.8µM
CCCCCCCNC1=CC(=O)CC(c2ccco2)C1 (configuration not stated)	Pol beta inh 11µM, POLI inh inconclusive
O=C(NN=C1c2ccccc2-c2ccccc21)c1ccccc1Br	Pol beta inh 0.28µM, POLI inh inconclusive
O=C(C[n+]1cccc(Cl)c1)c1ccc(F)cc1	none (no result: POLH inh, Pol beta inh, Tb PGK inh)
COc1ccc(NC(=O)CNC(=O)Cn2c(C)cc3ccccc3c2=O)c(OC)c1	Pol beta inh 79µM
O=C(NCc1ccco1)/C(=C\c1cccs1)NC(=O)c1cccs1	none
O=C(NCc1ccco1)c1cccc(NC(=O)c2ccccc2)c1	none
COc1ccc(CNC(=O)CCc2c(C)c3cc4c(C)c(C)oc4cc3oc2=O)cc1OC	Pol beta inh 1.6µM
O=C1S/C(=C\c2ccc(O)c([N+](=O)[O-])c2)C(=O)N1c1ccccc1Cl	POLH inh inconclusive, POLI inh inconclusive
Cc1ccc2c(c1)c1c(c(=O)n(-c3cccc(Cl)c3)c(=O)n1CC(=O)c1ccc(Cl)cc1)n2C	POLI inh 79µM
O=C(Nc1cccc(Cl)c1)c1ccc(=O)[nH]n1	POLI inh 18µM
COc1ccccc1C1NC(c2ccc3c(c2)OCO3)=CC(c2ccccc2O)N1 (configuration not stated)	POLI inh inconclusive (no result: POLH inh, Pol beta inh, Tb PGK inh)
C=CCn1c(SCC(=O)NCC2CCCO2)nc2scc(-c3ccco3)c2c1=O (configuration not stated)	Pol beta inh 7.1µM, POLI inh inconclusive
CC1(C)Cc2nc3sc4c(SCC(=O)NCc5ccco5)ncnc4c3cc2CO1	POLH inh 22µM, Pol beta inh inconclusive

Bioassay records: PubChem, National Center for Advancing Translational Sciences (NCATS)
